From PubChem BioAssay
FH mod: Identification of activators of human fumarate hydratase by quantitative high-throughput screening; Fumarate hydratase, mitochondrial (Homo sapiens), P07954; FH coupled MDH/diaphorase resazurin fluorescence, 15 min; Potency, µM (titrated, usually from 79.9 µM), inactives show at the top dose activity change, negative = inhibition, most hits filed as inhibitors; 54,000 compounds, 0.22% hits; note: potency is the fitted concentration of half-maximal effect; % is set by controls: 0 for no effect and ±100 for the full control effect; the screen sought activators but most active calls are inhibition curves; nearly all actives have a fitted effect of over 45% in size
Target sequence (P07954 whole entry, looked up): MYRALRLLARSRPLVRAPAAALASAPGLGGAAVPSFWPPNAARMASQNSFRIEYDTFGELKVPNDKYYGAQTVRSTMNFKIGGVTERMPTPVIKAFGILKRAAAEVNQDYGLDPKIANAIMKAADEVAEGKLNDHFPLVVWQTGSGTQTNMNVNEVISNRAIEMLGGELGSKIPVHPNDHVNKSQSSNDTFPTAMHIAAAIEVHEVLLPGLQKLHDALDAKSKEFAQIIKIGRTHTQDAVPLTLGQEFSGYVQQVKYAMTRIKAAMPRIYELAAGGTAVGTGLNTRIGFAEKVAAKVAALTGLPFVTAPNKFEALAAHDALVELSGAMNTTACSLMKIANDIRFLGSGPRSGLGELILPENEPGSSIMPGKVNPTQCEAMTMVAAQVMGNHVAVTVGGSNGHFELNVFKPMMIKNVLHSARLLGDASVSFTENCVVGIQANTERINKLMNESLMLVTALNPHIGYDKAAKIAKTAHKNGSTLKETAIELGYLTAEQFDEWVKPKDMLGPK
NTMT1 inhibitor: Primary qHTS for Inhibitors of N-terminal methyltransferase 1 (NTMT1): MTaseGlo Assay; N-terminal Xaa-Pro-Lys N-methyltransferase 1 (Homo sapiens), Q9BV86; NTMT1 MTase-Glo SAH luminescence, purified enzyme; Potency, µM (highest dose often 114 µM), for the others: at the highest dose activity change, negative = inhibition, actives largely listed as inhibitors; 59,000 compounds, 2.5% hits; AID 1645870, 2021;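 note: potency is the fitted concentration of half-maximal effect; plate controls were DMSO vehicle for no effect and no enzyme for full effect; nearly all actives have a fitted effect of over 65% in size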
SKOV3 invasion: Primary qHTS assay for Inhibitors of ovarian cancer metastasis using an organotypic tumor microenvironment (TME) model; 46,000 compounds, 0.1% hits; SKOV3ip1-GFP adhesion/invasion on 3D omental model, fluorescence; Potency, µM (doses to about 45.8 µM), inactives show at the top dose activity change, negative = inhibition, usual class: inhibitors;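 note: potency is the fitted concentration of half-maximal effect; plate controls were DMSO wells for no effect and tomatine positive control wells for full effect; nearly all actives have a fitted effect of over 65% in size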
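qHTS, 4-pt dose (0.36-46 umol/L); SKOV3ip1-GFP, 1,200 cells/well, no FBS; primary omental fibroblast/mesothelial co-culture 48 h pre-grown; 2 h RT + 16 h 37 C; PBS wash, 4% PFA; GFP count 488/509 nm.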
GPR32 ag: qHTS for Agonists of Human Resolvin D1 Receptor DRV1. Probable G-protein coupled receptor 32 (Homo sapiens), O75388. CHO-K1 GPR32 beta-arrestin PathHunter luminescence, 90 min; zero percent set by DMSO-only wells. activation, % at 76.9 µM. 48,000 compounds, 2.5% hits;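 active = activation of at least 60% and not above a set upper limit, about 1 call in 100 departs from these limits; inconclusive = activation of 40% to 60%, or above that upper limit; inactive = activation under 40%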; note: 0% is about no effect
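Agonism was scored as beta-arrestin recruitment to ProLink-fused GPR32 in stably transfected CHO-K1 cells, giving a chemiluminescent beta-Gal signal; compounds were incubated 90 min at 37 °C.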
* hit, by the source's call; ! = not confirmed by another sample; [ ] = dose if it differs, or a comment. Only some compounds are listed: those with a hit (about 3.8% of all), similar ones and a draw of the others. Unless noted, calls come from the whole dose curve; as a rule, active = well fitted curve in the direction sought with a large enough effect; inconclusive = small, poorly fitted or top-dose-only effect, or another doubt; inactive = no such curve, though single readings can be large; an effect the other way counts as inactive or inconclusive.

Results for Cc1ccc(-n2ncc3c(N4CCN(C)CC4)ncnc32)cc1C ?
FH mod: 1%; NTMT1 inhibitor: inconclusive; SKOV3 invasion: 7%; GPR32 ag: 75*

How did CC(=O)NCCc1nc2ccccc2n1CCCCOc1ccc(Cl)cc1 do in these assays?
FH mod: -13%; NTMT1 inhibitor: -1%; SKOV3 invasion: -10%; GPR32 ag: 76*

What do the screens show for `c1cncc(-c2ccc3ncnc(NCc4ccc5c(c4)OCO5)c3c2)c1`?
NTMT1 inhibitor: -9%

What do the screens show for `C=C(COC(=O)CC(C)C)C1Cc2cc(C(C)=O)ccc2O1` (stereo not drawn)?
FH mod: -3%; NTMT1 inhibitor: 11%[57.5 µM]

Results for COc1ccc(-n2nc(CCC(=O)N(C)O)cc2-c2ccc(Cl)cc2)cc1 ?
FH mod: -2%[53.3 µM]; NTMT1 inhibitor: -6%[57.5 µM]; GPR32 ag: inconclusive

What do the screens show for `O=C(NCc1ccccc1)c1ccc2c(c1)N(Cc1cccc(Cl)c1)C(=O)c1ccccc1S2(=O)=O`?
FH mod: -12%; NTMT1 inhibitor: -27%; SKOV3 invasion: 2%; GPR32 ag: -24

How did CCc1ccc(NC(=O)Cn2c(=O)n(CCCCC(=O)NCc3ccccc3Cl)c(=O)c3ccccc32)cc1 do in these assays?
FH mod: -6%; NTMT1 inhibitor: inconclusive; SKOV3 invasion: inactive; GPR32 ag: -2

Results for CCOc1cccc(C2c3c(-c4cc(C)ccc4O)n[nH]c3C(=O)N2Cc2ccco2)c1 (stereo not drawn) ?
FH mod: inconclusive; NTMT1 inhibitor: 2%; SKOV3 invasion: inconclusive; GPR32 ag: 28

What do the screens show for `Nc1ncnc2ccccc12`?
FH mod: 11%[53.3 µM]; NTMT1 inhibitor: 8%[57.5 µM]; SKOV3 invasion: 2%

What do the screens show for `CC(C)(C)c1ccc(C(=O)Nc2ccc(OCc3cc(=O)n4ccsc4n3)cc2)cc1`?
FH mod: -1%; NTMT1 inhibitor: -2%; SKOV3 invasion: inactive; GPR32 ag: 87*

How did Cc1ccc(CS(=O)(=O)c2ncc(Cl)c(C(=O)Nc3nc4ccc(F)cc4s3)n2)cc1 do in these assays?
FH mod: -1%; NTMT1 inhibitor: -2%; SKOV3 invasion: -9%; GPR32 ag: 80*

Results for NC(=O)c1cccc(-c2cnc3c(O)ccc(C(=O)O)c3c2)c1 ?
NTMT1 inhibitor: 12%

Results for Cc1ccc(NC(=O)c2nnn(Cc3cccc(C(F)(F)F)c3)c2N)c(C)c1 ?
FH mod: 14%; NTMT1 inhibitor: 6%; SKOV3 invasion: inactive; GPR32 ag: 93*

How did Cc1noc(C)c1-c1ccc2ncnc(NCc3ccccc3C(F)(F)F)c2c1 do in these assays?
NTMT1 inhibitor: 8%

Results for COc1ccc(N2CCN(S(=O)(=O)c3ccc(F)c(C(=O)Nc4ccccc4Cl)c3)CC2)cc1 ?
FH mod: 7%; NTMT1 inhibitor: 13%; SKOV3 invasion: -10%; GPR32 ag: 91*

What do the screens show for `CCCCCCCCCCCCCCCC[n+]1ccccc1`?
FH mod: -8%[53.3 µM]; NTMT1 inhibitor: 22µM*; GPR32 ag: 12

How did Oc1ccc(O)cc1 do in these assays?
FH mod: 3.5µM*; NTMT1 inhibitor: 35µM*; GPR32 ag: 2

How did Cc1c(OCC(F)(F)F)ccnc1CS(=O)c1nc2ccccc2[nH]1 (stereo not drawn) do in these assays?
FH mod: -9%[53.3 µM]; NTMT1 inhibitor: 45µM*!; SKOV3 invasion: 0%; GPR32 ag: 60*!

Results for CCS(=O)(=O)N1CCc2cc(C(=O)Nc3ccc(Br)cc3F)ccc21 ?
FH mod: -6%; NTMT1 inhibitor: 89µM*; SKOV3 invasion: 7%; GPR32 ag: 74*

How did Cc1ccc(-n2ncc3c(NCCCN4CCOCC4)ncnc32)cc1C do in these assays?
FH mod: -5%; NTMT1 inhibitor: 50µM*; SKOV3 invasion: -1%; GPR32 ag: 35

What do the screens show for `Cc1ccc(NC(=O)Nc2cn(C)c(=O)c3ccccc23)c(Cl)c1`?
FH mod: 28µM*[activator]; NTMT1 inhibitor: 12%; SKOV3 invasion: inactive; GPR32 ag: -54

What do the screens show for `CCOc1ccc(NC(=O)N2CCN(c3ccc(Cl)c(Cl)c3)CC2)cc1`?
FH mod: -1%; NTMT1 inhibitor: -14%; SKOV3 invasion: -25%; GPR32 ag: 5

Results for Cc1ccc(NC(=O)CCOc2ccccc2)cc1 ?
FH mod: -8%; NTMT1 inhibitor: 9%; SKOV3 invasion: 4%; GPR32 ag: -9

What do the screens show for `Cc1ccc(C)c(N2CCN(C(c3ccc(F)cc3)c3nnc(-c4ccccc4)o3)CC2)c1` (stereo not drawn)?
FH mod: -15%; NTMT1 inhibitor: 1%; SKOV3 invasion: -2%; GPR32 ag: -40

What do the screens show for `Cc1ccc(NC(=O)CSc2nc(C)c(Cc3ccccc3)c(=O)[nH]2)cc1`?
FH mod: -1%; NTMT1 inhibitor: 11%; SKOV3 invasion: -2%; GPR32 ag: 63*

What do the screens show for `O=C(c1cc(O)c(O)c(O)c1)c1ccc(O)c(O)c1O`?
FH mod: inconclusive; NTMT1 inhibitor: 32µM*; GPR32 ag: -28

How did Cc1ccn2c(Nc3ccc4c(c3)OCCO4)c(-c3ccc(Cl)s3)nc2c1 do in these assays?
FH mod: -23%; NTMT1 inhibitor: inconclusive; SKOV3 invasion: -12%; GPR32 ag: -28

Results for CCc1cccc(C)c1NC(=O)CCS(=O)(=O)c1ccc2c(c1)oc(=O)n2C ?
FH mod: 0%; NTMT1 inhibitor: 40µM*; SKOV3 invasion: 2%; GPR32 ag: 3

How did Cc1c(CC(=O)NCCc2ccccc2F)c(=O)oc2cc(O)c(Cl)cc12 do in these assays?
FH mod: 1%; NTMT1 inhibitor: -14%; SKOV3 invasion: -21%; GPR32 ag: 8

What do the screens show for `O=C(Cn1c(=O)oc2cc(S(=O)(=O)NC3CCCC3)ccc21)Nc1ccc(F)c(F)c1`?
FH mod: -19%; NTMT1 inhibitor: 5%; SKOV3 invasion: 4%; GPR32 ag: 91*

Results for COc1cc(OC)c(NC(=O)COCc2cc(-c3cccs3)on2)cc1Cl ?
FH mod: -6%; NTMT1 inhibitor: 7%; SKOV3 invasion: inactive; GPR32 ag: -14
